± gives the standard deviation of the averaged measurements.
System: Drosophila virilis antennal basiconic sensillum AB1
Assay: odor-evoked OSN spike response (post minus pre-stimulus); higher = stronger neuronal excitation
Conditions: odor dilution: 10^-4
Protocol: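 Single sensillum recordings from antennal basiconic sensilla of D. virilis. A 500 ms pulse of odorant (10^-4 in mineral oil or DMSO) was delivered; the response is the change in spike frequency between the 1 s pre- and post-stimulus windows (spikes/s).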

Structure (SMILES)	odor-evoked OSN spike response
CC(C)=O [acetone]	73.5 ± 24 spikes/s

From the supplement of paper PMC10477191
